# Yeast superoxide – reduction of superoxide in aged yeast, primary screen, HTS; actives 0.18% (n = 330,000); superoxide response (% of plate mean), % at 10 µM; AID 2690, 2010; S. cerevisiae aged cells, superoxide DHE fluorescence; hits give low values;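 active = superoxide response under a set limit, about three screen SD below normal, cut at about 65% in these data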;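 also: yeast aged for seven days with compound at 30 °C before DHE staining; 100% = average MFI of all compound-treated wells on the plate with controls excluded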
# ABCB6 inh MLPCN – ABCB6 transporter inhibitors, primary screen, K562-ABCB6 cells, flow cytometry, MLPCN library | AID 602162, 2011 | actives 0.19% (n = 360,000) | K562-ABCB6 porphyrin accumulation, 1 h; hits give low values | fluorescence ratio to DMSO, % at 10 µM | ATP-binding cassette sub-family B member 6 (Homo sapiens), Q9NP58;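 active = fluorescence ratio to DMSO below 75%, the collection mean minus 3 SD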;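 also: signal is porphyrin accumulated inside mitochondria; 100% equals median channel fluorescence of DMSO control wells; lower ratio means ABCB6 inhibition with less porphyrin fluorescence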
# Platelet DG rel – inhibitors of platelet dense granule secretion, primary screen, cell-based, MLPCN, human platelets | human platelet-rich plasma, SFLLRN dense granule ATP release, luminescence | inhibition, %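 (compounds screened at 7.5 µM in platelet-rich plasma)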 | actives 0.22% (n = 300,000) | AID 1663, 2009;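 active = mean replicate score, as percent of positive control, at or above 50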
# VLA-4 inh – inhibition in human VLA-4 binding assay, primary screen, VLA-4 allosteric modulator project, MLPCN library, flow cytometry, VLA-4 expressing cells | actives 0.2% (n = 330,000) | Integrin alpha-4 (Homo sapiens), P13612 | ligand binding flow cytometry | inhibition, % (about 7 µM as worked out from the volumes in the protocol); in the data active = inhibition above about 50%
# Target sequence (P13612 whole entry, looked up): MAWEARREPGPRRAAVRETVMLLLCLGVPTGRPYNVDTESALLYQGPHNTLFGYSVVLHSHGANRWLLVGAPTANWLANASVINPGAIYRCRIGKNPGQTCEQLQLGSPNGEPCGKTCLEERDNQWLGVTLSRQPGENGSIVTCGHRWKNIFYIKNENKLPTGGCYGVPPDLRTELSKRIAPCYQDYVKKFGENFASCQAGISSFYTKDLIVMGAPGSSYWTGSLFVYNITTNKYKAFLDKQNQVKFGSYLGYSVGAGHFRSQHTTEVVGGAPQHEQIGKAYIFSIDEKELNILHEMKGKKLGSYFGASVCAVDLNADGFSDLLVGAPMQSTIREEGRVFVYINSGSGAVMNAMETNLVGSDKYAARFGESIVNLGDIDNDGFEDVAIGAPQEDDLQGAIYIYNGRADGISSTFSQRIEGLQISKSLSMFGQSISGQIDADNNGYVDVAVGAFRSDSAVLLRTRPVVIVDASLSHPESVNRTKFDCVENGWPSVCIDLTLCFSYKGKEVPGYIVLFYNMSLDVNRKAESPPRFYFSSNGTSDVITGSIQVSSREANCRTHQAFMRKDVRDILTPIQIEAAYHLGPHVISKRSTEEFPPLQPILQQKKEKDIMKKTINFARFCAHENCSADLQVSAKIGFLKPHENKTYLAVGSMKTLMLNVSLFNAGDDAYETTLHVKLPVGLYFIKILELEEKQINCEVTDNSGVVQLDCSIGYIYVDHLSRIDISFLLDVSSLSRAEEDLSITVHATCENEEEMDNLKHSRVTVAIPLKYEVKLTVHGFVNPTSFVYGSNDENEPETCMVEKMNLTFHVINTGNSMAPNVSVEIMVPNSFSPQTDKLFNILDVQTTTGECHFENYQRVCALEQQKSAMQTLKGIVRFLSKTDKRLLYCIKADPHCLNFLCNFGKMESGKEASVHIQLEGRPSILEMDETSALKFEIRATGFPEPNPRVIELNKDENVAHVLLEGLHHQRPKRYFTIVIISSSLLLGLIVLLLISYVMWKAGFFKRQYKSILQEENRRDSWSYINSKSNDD
# SKN-1 inh – suppressors of acrylamide-induced Pgst-4::GFP reporter in worms, primary screen, SKN-1 inhibitor project, whole organism, uHTS, GFP/RFP fluorescence ratio, strain VP596; C. elegans VP596 Pgst-4::GFP/RFP ratio, 24 h; inhibition, % at 21.8 µM; actives 0.49% (n = 360,000); AID 624304, 2012;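 active = interference check ratio from 0.5 to 1.5 plus GFP to RFP signal ratio inhibition reaching or exceeding a fixed threshold, cut at about 30% in these data, passing the limit was not always enough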
# VLA-4 allo CP – retest of VLA-4 allosteric modulators, confirmation, cell-based, cherry-picked plates, U937, HUTS-21 LIBS antibody | shares compounds with VLA-4 inh | U937 cells, HUTS-21 LIBS mAb binding, flow cytometry; LDV ligand present at threefold Kd | inhibition, % at 6.7 µM | actives 2% (n = 1,300) | AID 2813, 2010; in the data active = inhibition above about 40%;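 also: 0% = ligand without compound and 100% = no ligand background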
# * = called active by the depositor; · = not tested or not shown. Only some compounds are listed: those with a hit (about 1.2% of all), similar ones and a draw of the others.
SMILES,Yeast superoxide,ABCB6 inh MLPCN,Platelet DG rel,VLA-4 inh,SKN-1 inh,VLA-4 allo CP
CCc1c(C)c2ccc(OC(C)C(=O)NC(Cc3c[nH]c4ccc(O)cc34)C(=O)O)c(C)c2oc1=O (stereo unspecified),90,108,5,52*,1,11
CC1(C)CC(N2CCCC2)=CC(=[N+]2CCCCC2)C1,132,93,-14,50*,5,-9
O=C1Nc2ccccc2O/C1=C\c1c(F)cccc1Cl,121,99,3,49,9,-18
COC(=O)[C@]1(Cc2ccccc2)N[C@H](CN(C)S(=O)(=O)c2ccc(C(F)(F)F)cc2)[C@@H]2C(=O)N(Cc3ccccc3)C(=O)[C@@H]21,94,100,·,29,13,-10
COc1ccc(OC)c(NC(=O)CSCC(=O)O)c1,97,98,4,14,-4,·
Clc1ccccc1Cn1nnc2ccccc21,94,99,14,7,7,·
O=S1(=O)CC(N2CCC(Cc3ccccc3)CC2)CN1CCc1ccccc1 (stereo unspecified),·,94,·,·,4,·
CCCC(C)(C)C(=O)N1CCC1(C)C(=O)Nc1cccc2ccccc12 (stereo unspecified),·,101,·,·,8,·
Cc1cc(=O)oc2cc(OS(C)(=O)=O)ccc12,98,97,-6,41,-10,5
CCOc1ccc2nc(NC(=O)COC)sc2c1,102,88,2,-4,1,·
CCCCCCN1C=CC(=C2C(=O)c3ccccc3C2=O)C=C1,110,93,8,1,-5,·
COc1ccc(Cc2c(-c3ccc(C)cc3)nc3ccc(Cl)cn23)c(C)c1,·,120,·,·,10,·
COc1ccc2[nH]c(=O)c(-c3noc(-c4ccccc4)n3)cc2c1,108,102,-1,96*,-7,-1
O=C(/C=C/c1cccs1)c1cc(Cl)ccc1O,130,101,-1,7,11,·
O=C(Nc1nnc(C2CC2)o1)c1ccc(S(=O)(=O)N2CCCCC2)cc1,131,95,5,-1,5,·
CCOC(=O)[C@]12CCC=C1N(Cc1cccc3ccccc13)C(=O)[C@H](CC(=O)N1CCCC1)C2,·,98,·,·,15,·
CCN(CC(=O)Nc1ccc(NC(C)=O)cc1)C(=O)C1CC1,·,105,·,·,2,·
CCCCC(=O)OCC(=O)c1[nH]c(C)c(C(=O)OCC)c1C,99,91,7,-15,-21,2
COc1cc(NC(=O)CCN2CCN(c3ccccc3OC)CC2)cc(OC)c1,·,91,·,·,7,·
C[C@@H]1CN([C@@H](C)CO)C(=O)c2cc(Br)cnc2O[C@H]1CN(C)Cc1cccc(C(=O)O)c1,·,94,·,·,8,·
O=S(=O)(Nc1ccncc1)c1ccccc1,100,99,4,4,16,·
CCCCSCc1ccc(C(=O)O)o1,96,97,-2,1,8,·
O=C1NC[C@H](Cc2ccc(O)cc2)N(C[C@@H]2CCCN2C[C@H](Cc2ccccc2)N2C[C@H](Cc3ccccc3)N(CC3CCCCCC3)C(=O)C2=O)C1=O,·,97,·,·,-1,·
O=C(COC(=O)c1c[nH]c(=O)[nH]c1=O)Nc1ccccc1F,128,98,22,17,5,·
COc1ccc(-n2c(Cc3cc(=O)[nH]c(=O)[nH]3)nnc2SCc2ccccc2)cc1,108,100,8,51*,-9,5
SMILES,Yeast superoxide,ABCB6 inh MLPCN,Platelet DG rel,VLA-4 inh,SKN-1 inh,VLA-4 allo CP
CC(C)c1ccc(NC(=O)Nc2nc(C(N)c3ccccc3Cl)cs2)cc1 (stereo unspecified),·,94,·,·,-4,·
Cc1ccc(NC(=O)Cn2c(=O)oc3ccccc32)c(C)c1,95,100,-2,2,-9,-11
CC1(C(=O)Nc2cccc3cccnc23)CCN1Cc1ccc(-c2ccccc2)o1 (stereo unspecified),·,108,·,·,6,·
COc1ccc(N(CC(=O)N2CCc3ccccc32)S(=O)(=O)c2c(C)nn(C)c2C)cc1,83,102,8,16,-6,-1
Cc1ccc(S(=O)(=O)C2(C(=O)Nc3ccc4c(c3)OCO4)CC2)cc1,89,106,-2,51*,-12,1
Cc1cc(Cl)nc(-n2nc(C)cc2C)n1,107,97,13,17,-4,2
Nc1nc2ccc(Cl)cc2cc1C(=O)NCCc1c[nH]c2ccccc12,·,89,·,·,5,·
O=C(CSc1nnc(-c2ccccc2Cl)o1)Oc1ccc(Br)cc1,96,104,-17,91*,-15,9
O=C(c1cccc(C(=O)N2CCN(c3ccccc3F)CC2)c1)N1CCN(c2ccccc2F)CC1,97,95,-1,-4,1,·
COc1ccc(NS(=O)(=O)c2ccc(Cl)c(N)c2)cc1Br,99,100,-3,4,0,-4
Cc1cc(=O)[nH]c(-n2nc(C)cc2C)n1,113,98,2,94*,9,15
COc1cc(/C=N/NC(=O)c2ccncc2)c([N+](=O)[O-])cc1OC,92,97,-5,57*,-4,-5
C[C@H](O)[C@@H]1C(=O)N2CCc3c([nH]c4ccccc34)[C@@H]2C[C@@H]1N(C)C(=O)c1cc(Cl)cc(Cl)c1,·,95,·,·,6,·
CCc1nc2ccc(C(=O)NCC3CCCCC3)cn2c1N(C)Cc1nccs1,·,97,·,·,15,·
O=C(N/N=C/c1ccc(Cl)c([N+](=O)[O-])c1)c1cc(-c2ccccc2)nc2ccccc12,112,95,-18,56*,4,5
c1ccc(CCC2CCCCN2Cc2nc(C3CC3)no2)cc1 (stereo unspecified),77,108,-1,45,-5,-15
COC(=O)c1ccc(N)cc1O,88,97,0,0,-15,·
CC(c1nc2ccccc2[nH]1)N(C(=O)Cc1csc2ccccc12)c1cccnc1 (stereo unspecified),·,102,·,·,11,·
CC1CCCC(C)N1CCCNC(=O)c1ccc2nc(N3CCOCC3)sc2c1 (stereo unspecified),204,99,-22,3,-10,2
CCCOc1ccc(N2C(=O)CC(N3CCC(C(=O)OCC)CC3)C2=O)cc1 (stereo unspecified),103,101,-7,4,7,-7
O=C(NCc1cccs1)C1C(=O)Nc2ccccc2C(=O)N1C1CCCC1 (stereo unspecified),·,·,·,·,-2,·
O=C(c1ccc(Cl)c(NC2=NC3CS(=O)(=O)CC3S2)c1)N1CCN(c2ccc(F)cc2)CC1 (stereo unspecified),117,105,-3,15,-14,0

# Source: PubChem BioAssay
